# Measurements as given in PubChem BioAssay (NCI).
# Compounds without any hit were thinned out: in the full panel of roughly 83,000, 20% have a hit.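 Each cell line was grown in a 96-well plate and treated with one concentration of compound for 48 hours. Values below 10 were considered active.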 Calls of active or inactive are those of the source.
# Columns and labels:
# Assay in all cases: NCI-60 one-dose screen, 48 h (100 = growth as untreated, 0 = no growth, -100 = all killed)
# Details in all cases: 10 µM unless noted
# [1] = tested on: T-47D breast
# [2] = tested on: BT-549 breast
# [3] = tested on: MDA-MB-435 melanoma
# [4] = tested on: SW-620 colon
# [5] = tested on: HCT-116 colon
# [6] = tested on: HCC-2998 colon
# [7] = tested on: KM12 colon
# [8] = tested on: MCF7 breast
SMILES,growth [1],growth [2],growth [3],growth [4],growth [5],growth [6],growth [7],growth [8]
O=C1C(N2CCN(c3ccccc3)CC2)=C(Cl)C(=O)c2ncccc21,-54.2% (active),97.3% (inactive),-67% (active),-35% (active),-56.1% (active),97.8% (inactive),92.3% (inactive),–
CNc1sc(S(=O)(=O)NC)nc1S(=O)(=O)c1ccc(C)cc1,93.5% (inactive),99.5% (inactive),105% (inactive),109% (inactive),100% (inactive),103% (inactive),103% (inactive),–
CC(=O)Nc1cc(N2CCOCC2)c2nc(NC(=O)c3[nH]c(C)c(Cl)c3Cl)sc2c1,46.9% (inactive),74.1% (inactive),59% (inactive),84.4% (inactive),68.5% (inactive),109% (inactive),82.4% (inactive),67.1% (inactive)
COc1ccc(-c2c(C(N)=O)c(N)n(Cc3nc4ccccc4[nH]3)c(=O)c2C#N)c(OC)c1,89.6% (inactive),105% (inactive),109% (inactive),105% (inactive),104% (inactive),110% (inactive),99.8% (inactive),76.5% (inactive)
CCCN1C=C/C(=C\C(=O)n2ccc3ccccc32)c2ccccc21,46.6% (inactive),103% (inactive),93% (inactive),86.6% (inactive),69% (inactive),104% (inactive),84.8% (inactive),–
CCCCSC1=C(Cl)CN(c2ccccc2)C1=O,85% (inactive),110% (inactive),108% (inactive),106% (inactive),104% (inactive),105% (inactive),93.7% (inactive),–
CN1CCN(c2ccc(Nc3nc(NCCNS(=O)(=O)c4ccccc4)c4sccc4n3)cc2)CC1,86.3% (inactive),108% (inactive),105% (inactive),101% (inactive),96% (inactive),106% (inactive),103% (inactive),–
Cc1ccc(CSC2=C(Cl)CN(c3ccc(Cl)cc3)C2=O)cc1,96.5% (inactive),110% (inactive),103% (inactive),108% (inactive),98.5% (inactive),105% (inactive),106% (inactive),–
O=C(CN1CCN(c2cc(=O)[nH]c3ccc(F)cc23)CC1)N(c1ccccc1)c1ccccc1,97.4% (inactive),104% (inactive),102% (inactive),104% (inactive),98% (inactive),106% (inactive),107% (inactive),96.7% (inactive)
Cc1ccccc1Nc1nc(SC(C)C)nc(-c2ccccc2)c1C#N,88.1% (inactive),97.1% (inactive),44.9% (inactive),43.1% (inactive),2.97% (active),86.4% (inactive),94.2% (inactive),51.6% (inactive)
Cn1cc(-c2nn3cc(-c4ccncc4)nc3s2)c2cc(F)ccc21,41.4% (inactive),64.6% (inactive),83.2% (inactive),68.9% (inactive),45.7% (inactive),91.4% (inactive),81.8% (inactive),18.2% (inactive)
O=C1Nc2cc(Cl)ccc2/C1=C\c1ccc(OCc2ccccc2)cc1,95.7% (inactive),101% (inactive),99.4% (inactive),99.4% (inactive),97.7% (inactive),102% (inactive),95.1% (inactive),–
CCOP(=O)(OCC)OC[C@]12CCC(C)(C)C[C@H]1C1=CC[C@@H]3[C@@]4(C)CC[C@H](OP(=O)(OCC)OCC)C(C)(C)[C@@H]4CC[C@@]3(C)[C@]1(C)CC2,26.2% (inactive),54.1% (inactive),62.1% (inactive),68.4% (inactive),18.5% (inactive),73.1% (inactive),63.9% (inactive),–
Cc1ccc(S(=O)(=O)NCCCNc2nccc(-c3[nH]c(-c4ccccc4)nc3-c3ccc(F)c(O)c3)n2)cc1,71.1% (inactive),93.1% (inactive),17.6% (inactive),115% (inactive),69.6% (inactive),127% (inactive),83.9% (inactive),–
COc1ccc(C(C)=C(c2ccc(OCCN3CCCCCC3)cc2)c2ccc(OCCN3CCCCCC3)cc2)cc1,-32.2% (active),13.2% (inactive),-83.7% (active),-50.4% (active),-93% (active),-79.3% (active),-24.8% (active),-72.4% (active)
Brc1ccc(-c2cc(-c3ccc4c(c3)OCCO4)n[nH]2)s1,22.5% (inactive),62% (inactive),-38.1% (active),34.7% (inactive),24.7% (inactive),42.1% (inactive),28.2% (inactive),–
C=C(C)[C@@H]1CC[C@]2(C(=O)O)CC[C@]3(C)[C@H](CC[C@@H]4[C@@]5(C)C/C(=C/c6ccccn6)C(=O)C(C)(C)[C@@H]5CC[C@]43C)[C@@H]12,19% (inactive),45.8% (inactive),36.6% (inactive),27.9% (inactive),13.5% (inactive),31.3% (inactive),30.6% (inactive),–
CCN(CC)S(=O)(=O)c1ccc(-c2nc(C(Cl)Cl)nc3cc(C)nn23)cc1,60.9% (inactive),–,14.8% (inactive),6.12% (active),10% (inactive),23.8% (inactive),8.52% (active),23.5% (inactive)
CN(C)S(=O)(=O)c1ccc(-c2nc(C(Cl)Cl)nc3cc(-c4ccccc4)nn23)cc1,89.5% (inactive),–,81.6% (inactive),49.6% (inactive),72.3% (inactive),100% (inactive),74% (inactive),72% (inactive)
CCC(=C(c1ccc(OCCN(C)C)cc1)c1ccc(OCCN(C)C)cc1)c1ccc(Cl)cc1,-56% (active),–,-88.6% (active),-72.4% (active),-67.7% (active),-72.4% (active),-49.1% (active),-72.8% (active)
COc1cc(NC(=O)Nc2cccc(-c3cc(=O)c4c(OC)c(OC)c(OC)cc4o3)c2)cc(OC)c1OC,11.9% (inactive),31.9% (inactive),57.1% (inactive),41.3% (inactive),28.9% (inactive),60.7% (inactive),38.7% (inactive),–
Cc1ccc(C(=O)Nc2ccc(CNCCN3CCOCC3)c(C(F)(F)F)c2)cc1C#Cc1cnc2cccnn12,4.34% (active),–,-28% (active),14.1% (inactive),2.51% (active),6.09% (active),1.77% (active),6.79% (active)
CN(C)S(=O)(=O)c1ccc(-c2nc(C(Cl)Cl)nc3cc(-c4ccc(F)cc4)nn23)cc1,38% (inactive),–,6.53% (active),4.42% (active),-0.738% (active),8.78% (active),7.53% (active),15% (inactive)
CCOC(=O)c1c(NC(=O)c2cccc(C(F)(F)F)c2)sc2c3c(ccc12)OCN(C)C3,-38.2% (active),–,-55.5% (active),-76.5% (active),-89.4% (active),-88.9% (active),-11.3% (active),-81.9% (active)
CC(=C(c1ccc(OCCN(C)C)cc1)c1ccc(OCCN(C)C)cc1)c1ccc(Cl)cc1,-53.7% (active),–,-82.8% (active),-71.5% (active),-65.1% (active),-87.7% (active),-65.2% (active),-77.6% (active)
CC1=C(C)C(=O)C(Nc2ccc3c(c2)OCCO3)=C(Br)C1=O,80.5% (inactive),101% (inactive),102% (inactive),107% (inactive),90.6% (inactive),102% (inactive),93.7% (inactive),–
CCOC(=O)c1c(NC(=O)c2ccc(C(F)(F)F)cc2)sc2c3c(ccc12)OCN(C)C3,4.14% (active),–,-16.8% (active),-52.4% (active),-75.8% (active),-13.8% (active),12.1% (inactive),-61.7% (active)
